Holding throughout (assay): PBM; 200 nM protein, PBS
Conditions in all cases: dsDNA, one strand shown

The target in test [1] is HOXB9 (Homo sapiens, UniProt P17482 171-250, T197M).
Test [2] deals with HOXA4 (Homo sapiens, UniProt Q00056 201-287, W262R).
The target in test [3] is HOXC9 (Homo sapiens, UniProt P31274 178-260, K195R).
The target of the next test is T1, VENTX (Homo sapiens, UniProt O95231 78-163).
T1 sequence: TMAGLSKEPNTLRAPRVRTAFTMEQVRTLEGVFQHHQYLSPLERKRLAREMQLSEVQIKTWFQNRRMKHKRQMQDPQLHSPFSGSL

The target of test [4] is HOXA7 (Homo sapiens, UniProt P31268 116-202).
Chain of HOXA7 (Homo sapiens, UniProt P31268 116-202) (P31268 116-202): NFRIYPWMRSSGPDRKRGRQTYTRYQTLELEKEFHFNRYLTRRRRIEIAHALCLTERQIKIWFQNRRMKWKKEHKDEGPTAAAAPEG
Test [5] has as its target HOXC10 (Homo sapiens, UniProt Q9NYD6 254-340).
The target of test [6] is HOXB6 (Homo sapiens, UniProt P17509 132-218, K202E).
Chain of HOXB6 (Homo sapiens, UniProt P17509 132-218, K202E) (P17509 132-218 K202E): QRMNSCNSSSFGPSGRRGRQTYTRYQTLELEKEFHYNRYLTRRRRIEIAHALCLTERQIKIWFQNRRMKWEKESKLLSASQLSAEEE
In test [7] the target is HOXB9 (Homo sapiens, UniProt P17482 171-250).
Chain of HOXB9 (Homo sapiens, UniProt P17482 171-250) (P17482 171-250): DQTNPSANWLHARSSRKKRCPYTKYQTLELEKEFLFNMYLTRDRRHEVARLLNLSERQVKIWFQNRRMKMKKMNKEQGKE
For test [8], the target named is HOXC9 (Homo sapiens, UniProt P31274 178-260).
Chain of HOXC9 (Homo sapiens, UniProt P31274 178-260) (P31274 178-260): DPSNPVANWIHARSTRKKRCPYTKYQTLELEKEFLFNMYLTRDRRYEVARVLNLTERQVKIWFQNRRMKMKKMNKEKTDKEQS
Test [9] deals with HOXC9 (Homo sapiens, UniProt P31274 178-260, R193K).
Chain of HOXC9 (Homo sapiens, UniProt P31274 178-260, R193K) (P31274 178-260 R193K): as the sequence (P31274 178-260) above, with R16K counted along it
Test [10] concerns the target HOXA4 (Homo sapiens, UniProt Q00056 201-287).
The target in test [11] is HOXC10 (Homo sapiens, UniProt Q9NYD6 254-340, K271E).
Chain of HOXC10 (Homo sapiens, UniProt Q9NYD6 254-340, K271E) (Q9NYD6 254-340 K271E): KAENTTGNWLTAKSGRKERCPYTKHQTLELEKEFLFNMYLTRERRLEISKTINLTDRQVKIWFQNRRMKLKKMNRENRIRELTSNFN
Another test has as its target VAX1 (Homo sapiens, UniProt Q5SQQ9 86-172).
Test [12] addresses HOXB9 (Homo sapiens, UniProt P17482 171-250, R186Q).
Test [13] has as its target HOXC9 (Homo sapiens, UniProt P31274 178-260, R222W).
The target in the next test is T2, PAX4 (Homo sapiens, UniProt O43316 9-242, R227W).
T2 sequence: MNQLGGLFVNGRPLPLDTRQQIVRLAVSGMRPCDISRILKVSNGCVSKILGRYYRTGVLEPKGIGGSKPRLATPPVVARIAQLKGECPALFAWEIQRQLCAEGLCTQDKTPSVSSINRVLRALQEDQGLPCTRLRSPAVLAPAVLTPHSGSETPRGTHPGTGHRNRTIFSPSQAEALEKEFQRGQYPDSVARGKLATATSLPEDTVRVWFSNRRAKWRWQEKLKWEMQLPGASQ

The target of test [14] is HOXA2 (Homo sapiens, UniProt O43364 129-215, Y150S).
Chain of HOXA2 (Homo sapiens, UniProt O43364 129-215, Y150S) (O43364 129-215 Y150S): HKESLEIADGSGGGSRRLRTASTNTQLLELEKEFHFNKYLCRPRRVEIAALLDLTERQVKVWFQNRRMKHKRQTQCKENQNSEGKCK
Test [15] deals with HOXA7 (Homo sapiens, UniProt P31268 116-202, W177C).
Chain of HOXA7 (Homo sapiens, UniProt P31268 116-202, W177C) (P31268 116-202 W177C): as the sequence (P31268 116-202) above, with W62C counted along it
For test [16], the target named is HOXA2 (Homo sapiens, UniProt O43364 129-215).
Chain of HOXA2 (Homo sapiens, UniProt O43364 129-215) (O43364 129-215): as the sequence (O43364 129-215 Y150S) above, with S22Y counted along it
Test [17] concerns the target HOXB6 (Homo sapiens, UniProt P17509 132-218).

Chain of HOXA4 (Homo sapiens, UniProt Q00056 201-287, W262R) (Q00056 201-287 W262R): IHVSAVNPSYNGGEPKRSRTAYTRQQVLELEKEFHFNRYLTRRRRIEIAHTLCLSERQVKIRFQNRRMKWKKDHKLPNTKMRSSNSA
Chain of HOXA4 (Homo sapiens, UniProt Q00056 201-287) (Q00056 201-287): as the sequence (Q00056 201-287 W262R) above, with R62W counted along it
Chain of HOXC9 (Homo sapiens, UniProt P31274 178-260, R222W) (P31274 178-260 R222W): as the sequence (P31274 178-260) above, with R45W counted along it
Chain of VAX1 (Q5SQQ9 86-172): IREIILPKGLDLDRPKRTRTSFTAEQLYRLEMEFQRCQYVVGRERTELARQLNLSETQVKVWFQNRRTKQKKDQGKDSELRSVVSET
Chain of HOXB9 (Homo sapiens, UniProt P17482 171-250, T197M) (P17482 171-250 T197M): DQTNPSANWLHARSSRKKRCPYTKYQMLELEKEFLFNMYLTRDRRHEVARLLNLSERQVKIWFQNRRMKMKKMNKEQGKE
Chain of HOXB6 (Homo sapiens, UniProt P17509 132-218) (P17509 132-218): as the sequence (P17509 132-218 K202E) above, with E71K counted along it
Chain of HOXC9 (Homo sapiens, UniProt P31274 178-260, K195R) (P31274 178-260 K195R): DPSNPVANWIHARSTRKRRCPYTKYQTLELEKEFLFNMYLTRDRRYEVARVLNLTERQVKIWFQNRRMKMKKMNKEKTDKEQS
Chain of HOXC10 (Homo sapiens, UniProt Q9NYD6 254-340) (Q9NYD6 254-340): as the sequence (Q9NYD6 254-340 K271E) above, with E18K counted along it
Chain of HOXB9 (Homo sapiens, UniProt P17482 171-250, R186Q) (P17482 171-250 R186Q): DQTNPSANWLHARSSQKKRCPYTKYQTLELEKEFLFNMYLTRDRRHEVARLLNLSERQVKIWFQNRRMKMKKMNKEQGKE

On to TAATTAAA, for which the binding signal is 10.3 upbm affinity estimate (log intensity, higher = more binding, comparable within an allelic series) in the test with HOXB9 [1]; 10.8 upbm affinity estimate (log intensity, higher = more binding, comparable within an allelic series) in the test with HOXA4 [2]; 13.1 upbm affinity estimate (log intensity, higher = more binding, comparable within an allelic series) with HOXC9 [3]; 12.5 upbm affinity estimate (log intensity, higher = more binding, comparable within an allelic series) with VENTX; 11.9 upbm affinity estimate (log intensity, higher = more binding, comparable within an allelic series) with HOXA7 [4]; 12.7 upbm affinity estimate (log intensity, higher = more binding, comparable within an allelic series) with HOXC10 [5]. The binding signal in the test with HOXB6 [6] was 10.1 upbm affinity estimate (log intensity, higher = more binding, comparable within an allelic series); with HOXB9 [7], 12.4 upbm affinity estimate (log intensity, higher = more binding, comparable within an allelic series); in the test with HOXC9 [8], 13 upbm affinity estimate (log intensity, higher = more binding, comparable within an allelic series); in the test with HOXC9 [9], 13 upbm affinity estimate (log intensity, higher = more binding, comparable within an allelic series); with HOXA4 [10], 14.1 upbm affinity estimate (log intensity, higher = more binding, comparable within an allelic series); in the test with HOXC10 [11], 12.7 upbm affinity estimate (log intensity, higher = more binding, comparable within an allelic series). Besides, the binding signal in the test with VAX1 was 13.3 upbm affinity estimate (log intensity, higher = more binding, comparable within an allelic series); with HOXB9 [12], 12.1 upbm affinity estimate (log intensity, higher = more binding, comparable within an allelic series); with HOXC9 [13], 11.5 upbm affinity estimate (log intensity, higher = more binding, comparable within an allelic series); in the test with PAX4, 11.2 upbm affinity estimate (log intensity, higher = more binding, comparable within an allelic series); with HOXA2 [14] it was 10.9 upbm affinity estimate (log intensity, higher = more binding, comparable within an allelic series); in the test with HOXA7 [15], 8.8 upbm affinity estimate (log intensity, higher = more binding, comparable within an allelic series). Further, the binding signal is 12.9 upbm affinity estimate (log intensity, higher = more binding, comparable within an allelic series) in the test with HOXA2 [16] and 12.3 upbm affinity estimate (log intensity, higher = more binding, comparable within an allelic series) in the test with HOXB6 [17].
Regarding GTTAATTA, the binding signal with HOXB9 [1] was 10.3 upbm affinity estimate (log intensity, higher = more binding, comparable within an allelic series); in the test with HOXA4 [2], 11 upbm affinity estimate (log intensity, higher = more binding, comparable within an allelic series); with HOXC9 [3], 12.9 upbm affinity estimate (log intensity, higher = more binding, comparable within an allelic series); with VENTX it was 13 upbm affinity estimate (log intensity, higher = more binding, comparable within an allelic series); with HOXA7 [4], 12.2 upbm affinity estimate (log intensity, higher = more binding, comparable within an allelic series); with HOXC10 [5], 12.3 upbm affinity estimate (log intensity, higher = more binding, comparable within an allelic series). The binding signal was 10.2 upbm affinity estimate (log intensity, higher = more binding, comparable within an allelic series) with HOXB6 [6]; 12 upbm affinity estimate (log intensity, higher = more binding, comparable within an allelic series) with HOXB9 [7]; 12.8 upbm affinity estimate (log intensity, higher = more binding, comparable within an allelic series) with HOXC9 [8]; 12.8 upbm affinity estimate (log intensity, higher = more binding, comparable within an allelic series) with HOXC9 [9]; 14.3 upbm affinity estimate (log intensity, higher = more binding, comparable within an allelic series) with HOXA4 [10]; 12.3 upbm affinity estimate (log intensity, higher = more binding, comparable within an allelic series) with HOXC10 [11]. Also, the binding signal is 13.8 upbm affinity estimate (log intensity, higher = more binding, comparable within an allelic series) with VAX1; 11.8 upbm affinity estimate (log intensity, higher = more binding, comparable within an allelic series) with HOXB9 [12]; 11.1 upbm affinity estimate (log intensity, higher = more binding, comparable within an allelic series) in the test with HOXC9 [13]; 11.3 upbm affinity estimate (log intensity, higher = more binding, comparable within an allelic series) in the test with PAX4; 10.9 upbm affinity estimate (log intensity, higher = more binding, comparable within an allelic series) with HOXA2 [14]; 8.93 upbm affinity estimate (log intensity, higher = more binding, comparable within an allelic series) in the test with HOXA7 [15]. For the same sequence, the binding signal with HOXA2 [16] is 13.2 upbm affinity estimate (log intensity, higher = more binding, comparable within an allelic series); in the test with HOXB6 [17], 12.5 upbm affinity estimate (log intensity, higher = more binding, comparable within an allelic series).
Take CATAATTA: the binding signal is 10.3 upbm affinity estimate (log intensity, higher = more binding, comparable within an allelic series) with HOXB9 [1]; 10.9 upbm affinity estimate (log intensity, higher = more binding, comparable within an allelic series) with HOXA4 [2]; 12.8 upbm affinity estimate (log intensity, higher = more binding, comparable within an allelic series) in the test with HOXC9 [3]; 12.6 upbm affinity estimate (log intensity, higher = more binding, comparable within an allelic series) in the test with VENTX; 12 upbm affinity estimate (log intensity, higher = more binding, comparable within an allelic series) with HOXA7 [4]; 12.3 upbm affinity estimate (log intensity, higher = more binding, comparable within an allelic series) with HOXC10 [5]. Also, the binding signal is 10.2 upbm affinity estimate (log intensity, higher = more binding, comparable within an allelic series) in the test with HOXB6 [6]; 11.9 upbm affinity estimate (log intensity, higher = more binding, comparable within an allelic series) with HOXB9 [7]; 12.8 upbm affinity estimate (log intensity, higher = more binding, comparable within an allelic series) with HOXC9 [8]; 12.8 upbm affinity estimate (log intensity, higher = more binding, comparable within an allelic series) in the test with HOXC9 [9]; 14.3 upbm affinity estimate (log intensity, higher = more binding, comparable within an allelic series) in the test with HOXA4 [10]; 12.2 upbm affinity estimate (log intensity, higher = more binding, comparable within an allelic series) with HOXC10 [11]. Besides, the binding signal was 13.6 upbm affinity estimate (log intensity, higher = more binding, comparable within an allelic series) with VAX1; 11.7 upbm affinity estimate (log intensity, higher = more binding, comparable within an allelic series) with HOXB9 [12]; 11.1 upbm affinity estimate (log intensity, higher = more binding, comparable within an allelic series) in the test with HOXC9 [13]; 11.3 upbm affinity estimate (log intensity, higher = more binding, comparable within an allelic series) in the test with PAX4; 11.1 upbm affinity estimate (log intensity, higher = more binding, comparable within an allelic series) with HOXA2 [14]; 9.06 upbm affinity estimate (log intensity, higher = more binding, comparable within an allelic series) with HOXA7 [15]. Also, the binding signal in the test with HOXA2 [16] is 13 upbm affinity estimate (log intensity, higher = more binding, comparable within an allelic series); with HOXB6 [17], 12.4 upbm affinity estimate (log intensity, higher = more binding, comparable within an allelic series).

Values taken from publication PMC11006913.
